In PubChem BioAssay (EPA / NIEHS):
The source made the active and inactive calls. Rule for the calls: active = hit-call score of the fitted dose curve at least 0.9, where 1 is the maximum; inactive = score below 0.9.

assay: Tanguay_ZF_120hpf_CRAN: Oregon State University Tanguay Lab 120 Hour Post-fertilization zebrafish Assay for Craniofacial Malformation (AID 2284397)
Protocol: Tanguay_ZF_120hpf is a whole embryo, multiplexed endpoint assay using zebrafish larvae exposed for 120 hours post fertilization on a 96-well plate.Tanguay_ZF_120hpf_CRAN is one of one assay component(s) measured or calculated from the Tanguay_ZF_120hpf assay. It is designed to make measurements of zebrafish development as detected with brightfield microscopy of developing zebrafish embryos.Data from the assay component Tanguay_ZF_120hpf_CRAN was analyzed into 1 assay endpoints. This assay endpoint, Tanguay_ZF_120hpf_CRAN, was analyzed in the positive analysis fitting direction relative to DMSO as the negative control and baseline of activity. Using a type of morphology reporter, gain-of-signal activity can be used to understand changes in developmentals as they relate to the whole embryo. To generalize the intended target to other relatable targets, this assay endpoint is annotated to the zebrafish development intended target family, where the subfamily is craniofacial morphogenesis.
Zebrafish husbandry: Tropical 5D wild-type adult zebrafish were housed in at an approximate density of 1000 per 100 gallon tank at the Sinnhuber Aquatic Research Laboratory, Oregon State University, Corvallis, OR. Each tank was kept at standard laboratory conditions of 28C on a 14-h light/10-h dark photoperiod in fish water consisting of reverse osmosis water supplemented with a commercially available salt (Instant Ocean). Spawning funnels were placed into the tanks the night prior, and embryos were collected and staged. To increase bioavailability, the chorion was enzymatically removed using pronase (63.6mg/ml, >/= 3.5U/mg, Sigma-Aldrich: P5147) at 4 hours post fertilization (hpf) using a custom automated dechorionator.Chemical exposures: Six hpf dechorionated embryos were placed 1 embryo per well in a 96-well plate prefilled with 90 ul of EM using automated embryo placement systems (AEPS). Ten microliters of each row of dilution plate 2 was added to 2 exposure plates. The final DMSO concentration used was 0.64% (vol/vol). Thirty-two embryos were also exposed to 5uM trimethyltin chloride (positive control). Plates were sealed to prevent evaporation and foil covered to reduce light exposure and kept in a 28C incubator. Embryos were statically exposed until 120 hpf. At 24 hpf, embryos were assessed for photomotor response using a custom photomotor response analysis tool (PRAT) and for developmental toxicity endpoints (MO24: mortality at 24 hpf, DP: developmental progression, SM: spontaneous movement, and NC: notochord distortion). At 120 hpf, locomotor activity was measured using Viewpoint Zebralab and assessed for 13 endpoints. Zebrafish acquisition and analysis program (ZAAP), a custom program designed to inventory, acquire, and manage zebrafish data, was used to collect developmental endpoints as either present or absent (i.e., binary responses were recorded). If mortality occurred for an embryo (at either 24 or 120 hpf), the non-mortality endpoints were not measured.

Row | SMILES | outcome | AC50
1 | FC(F)(F)C(F)(F)C(F)(F)CI | inactive | 
2 | FC(F)(F)C(F)(F)C(F)(F)C(F)(F)C(F)(F)C(F)(F)CC1CO1 (stereo not given) | inactive | 
3 | O=C(O)C=C(C(F)(F)F)C(F)(F)F | inactive | 
4 | OCCCC(F)(F)C(F)(F)C(F)(F)F | inactive | 
5 | OCC(F)(F)C(F)(F)C(F)(F)C(F)(F)C(F)(F)C(F)F | inactive | 
6 | O=S(=O)(OCC(F)F)C(F)(F)F | inactive | 
7 | O=C(O)C(F)(F)C(F)(F)C(F)(F)C(F)(F)C(F)(F)C(F)(F)C(F)(F)C(F)(F)C(F)(F)C(F)(F)C(F)(F)C(F)(F)F | inactive | 
8 | FC(F)(F)C(F)(F)C(F)(F)C(F)(F)C(F)(F)CCI | inactive | 
9 | O=C(O)C(F)(F)C(F)(F)F | inactive | 
10 | FC(F)(F)C(F)(F)C(F)(F)C(F)(F)CCI | inactive | 
11 | FC(F)(F)C(F)(F)CNCC(F)(F)C(F)(F)F | inactive | 
12 | O=C(O)C(F)(F)C(F)(F)C(F)(F)C(F)(F)C(F)(F)C(F)(F)C(F)(F)C(F)(F)C(F)(F)C(F)(F)C(F)(F)C(F)(F)C(F)(F)F | inactive | 
13 | O=C(O)C(F)(OC(F)(F)C(F)(OC(F)(F)C(F)(F)C(F)(F)F)C(F)(F)F)C(F)(F)F (stereo not given) | inactive | 
14 | C=CC(=O)OCC(F)(F)C(F)(F)C(F)(F)C(F)(F)C(F)(F)C(F)(F)C(F)(F)F | inactive | 
15 | FC(F)(F)C(F)(F)C(F)(F)C(F)(F)C(F)(F)C(F)(F)C(F)(F)Br | inactive | 
16 | O=P(O)(O)OCCC(F)(F)C(F)(F)C(F)(F)C(F)(F)C(F)(F)C(F)(F)F | inactive | 
17 | C=CC(F)(F)C(F)(F)C(F)(F)C(F)(F)C(F)(F)C(F)(F)C(F)(F)C(F)(F)C=C | inactive | 
18 | C=C(C)C(=O)OCCC(F)(F)C(F)(F)C(F)(F)C(F)(F)C(F)(C(F)(F)F)C(F)(F)F | inactive | 
19 | NC(=O)C(F)(F)C(F)(F)C(F)(F)C(F)(F)F | inactive | 
20 | C=C(C)C(=O)OCC(F)(F)C(F)(F)C(F)(F)F | inactive | 

Row | SMILES | outcome | AC50
21 | O=C(O)C(F)(F)C(F)(F)C(F)(F)C(F)(F)F | inactive | 
22 | O=C(O)C(F)(F)C(F)(F)C(F)(F)C(F)(F)C(F)(F)C(F)(F)C(F)(F)C(F)(F)C(F)(F)C(F)F | inactive | 
23 | O=S(=O)(OCCOC(F)(F)F)C(F)(F)F | inactive | 
24 | FC1CC(F)(F)C(F)(F)C1(F)F (stereo not given) | inactive | 
25 | Cc1ccc(S(=O)(=O)OCC(F)(F)C(F)(F)C(F)(F)C(F)(F)C(F)(F)C(F)F)cc1 | inactive | 
26 | OCC(F)(F)C(F)(F)C(F)(F)C(F)F | inactive | 
27 | CCO[Si](CCC(F)(F)C(F)(F)C(F)(F)C(F)(F)C(F)(F)C(F)(F)F)(OCC)OCC | inactive | 
28 | CCCCCCCCC(F)(F)C(F)(F)C(F)(F)C(F)(F)C(F)(F)C(F)(F)F | inactive | 
29 | C=C(C)C(=O)OCC(F)(F)C(F)(F)C(F)(F)C(F)(F)C(F)(F)C(F)(F)C(F)(F)F | inactive | 
30 | FC(F)(F)C(F)(F)C(F)(F)C(F)(F)C(F)(F)C(F)(F)C(F)(F)C(F)(F)F | inactive | 
31 | N=C(N)C(F)(F)C(F)(F)C(F)(F)C(F)(F)C(F)(F)C(F)(F)C(F)(F)F | inactive | 
32 | COC(=O)CCC(F)(F)C(F)(F)C(F)(F)C(F)(F)F | inactive | 
33 | O=C(CC(=O)C(F)(F)C(F)(F)F)C(F)(F)F | inactive | 
34 | O=S(=O)(O)C(F)(F)C(F)(F)C(F)(F)C(F)(F)C(F)(F)C(F)(F)C(F)(F)F |  | 33.4 µM (active)
35 | O=C(O)C(F)(F)C(F)(F)C(F)F | inactive | 
36 | C=CC(=O)OCC(F)(F)C(F)(F)C(F)(F)C(F)(F)COC(=O)C=C | inactive | 
37 | O=C(O)C(F)(F)C(F)(F)OC(F)(F)F | inactive | 
38 | OCCCC(F)(F)C(F)(F)C(F)(F)C(F)(F)C(F)(F)C(F)(F)C(F)(F)F | inactive | 
39 | OCC(F)(F)C(F)(F)C(F)(F)F | inactive | 
40 | O=C(O)C(F)(F)C(F)(F)C(F)(F)C(F)(F)C(F)(F)C(F)(F)C(F)(F)C(F)(F)Cl |  | 37.2 µM (active)
